Measured values published in ChEMBL document CHEMBL3988442, “University of Dundee, Small-Polar-MMV Screening Library” (2021).

target: T1, Proteasome subunit beta (Trypanosoma cruzi) (UniProt O96673); assay: Trypanosoma cruzi proteasome chymotrypsin-like activity (TcProtChymo) assay.; format: functional; parameters: scale not given: in the data most compounds retested in dose-response had high values; details: 9.37 µM
T1 sequence (whole entry): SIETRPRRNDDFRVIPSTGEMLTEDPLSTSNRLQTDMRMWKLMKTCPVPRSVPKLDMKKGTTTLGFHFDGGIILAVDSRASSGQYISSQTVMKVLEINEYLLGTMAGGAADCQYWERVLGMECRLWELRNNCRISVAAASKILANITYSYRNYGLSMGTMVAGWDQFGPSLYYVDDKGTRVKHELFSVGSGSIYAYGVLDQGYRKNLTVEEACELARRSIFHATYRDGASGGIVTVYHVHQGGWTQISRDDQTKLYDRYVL

Row | SMILES | Percent Effect [%]
1 | COc1ccc(CNC(=O)CNc2cc3c(cc2Cl)OCCCO3)cc1 | 3.35
2 | CCOCCOc1ccccc1C(=O)N1CCCC(c2ncc[nH]2)C1 (configuration not stated) | 23.2
3 | CC(O)CN1CCN(C(=O)c2cc3ccccc3c(=O)[nH]2)CC1 (configuration not stated) | 13.1
4 | CCN1CCC(NC(=O)CN2CCCC2Cn2nc(C)cc2C)CC1 (configuration not stated) | -0.54
5 | CCc1ccc(OCC(O)CN2CCN(S(C)(=O)=O)CC2)cc1 (configuration not stated) | 3.96
6 | O=C1CCCN1CC1CN(C(=O)CC2CCCC2)Cc2nccn2C1 (configuration not stated) | 11.7
7 | Cc1nc(C2CCN(C(=O)c3cccnc3)CC2)c2sccn12 | 7.8

species: Homo sapiens; assay: To identify inhibition of the IFN signalling (Jak-Stat) pathway via expression of an eGFP reporter gene under the control of an IFN-stimulated response element (ISRE) containing MxA promoter.; format: functional; parameters: scale not given: direction of the effect not stated beside the values; details: 30 µM

Row | SMILES | Percent Effect [%]
8 | CCCNCC1(O)CCCN(Cc2cccc(C)c2)C1=O (configuration not stated) | -21.7
9 | COCCC1(CO)CCCN(Cc2ccc(F)c(C)c2)C1 (configuration not stated) | -4.5
10 | Cn1cc(C(=O)N[C@@H]2CN(Cc3cccs3)[C@@H]3CCCO[C@@H]32)cn1 | -5.26
11 | Cn1ccnc1-c1cccc(NC(=O)NCCCO)c1 | 15.7
12 | CC(C)(C)NC(=O)CNC(=O)CCc1ccccc1Br | -3.55
13 | c1ccc(CN2CCCC(c3nccnc3-n3ccnc3)C2)cc1 (configuration not stated) | 7.14
14 | COc1ccc2nnc(CCCC(=O)NCCC3=CCCCC3)n2n1 | 23.4
15 | Cc1cnn(CC2CN(Cc3nc(N)c4ccccc4n3)CCO2)c1 (configuration not stated) | 10.5
16 | O=C(c1ccccn1)N1CCc2nc(-c3cnccn3)nc(O)c2C1 | 14.4
17 | NCC(c1ccccc1)N1CCc2sccc2C1 (configuration not stated) | 5.62
18 | Cc1cc(C(=O)N2Cc3ccccc3OC3(CCOCC3)C2)nc(N)n1 | 0.0795
19 | CC1=Nc2c(c(=O)[nH]n2C(C)C)C(c2ccccc2)S1 (configuration not stated) | 32.4
20 | FC(F)(F)c1cc(N2CCc3ncnc(NC4CC4)c3CC2)ncn1 | 10.9
21 | O=C(Nc1ccc(F)cc1F)Nc1c[nH]c(=O)[nH]c1=O | 8.21
22 | Cn1c(Cn2cccn2)nnc1C1CCN(Cc2cccnc2N)CC1 | 12.7
23 | Cc1ccc(C2CSCCN2C(=O)C2=CCCC2)o1 (configuration not stated) | -24
24 | COC(=O)c1cccc(C(=O)N2CCN(c3cccc(C)c3C)CC2)n1 | 87
25 | NS(=O)(=O)N1CCc2ccc(NC(=O)Cc3ccc(F)cc3)cc21 | 20.9
26 | COc1ccccc1C1CNC(=O)c2nc(-c3cnn(C)c3)[nH]c2C1 (configuration not stated) | 5.8
27 | O=C1NCCN1C1CCN(Cc2nc(-c3ccoc3)no2)CC1 | -2.53

Row | SMILES | Percent Effect [%]
28 | Cc1ccc(N2CC3(COCCN(Cc4nccs4)C3)OCC2=O)s1 (configuration not stated) | 8.7
29 | CCOCCCn1c(NC(=O)c2cnn(C)c2)nc2ccccc21 | 11.1
30 | CCn1nnc2cc(C(=O)N3CCCC3Cn3cc(C)cn3)ccc21 (configuration not stated) | 9.94
31 | CN(C)CC1CSCCCN1C(=O)c1ccc(C(C)(C)C)cc1 (configuration not stated) | 1.95
32 | CS(=O)(=O)CC(=O)N1C[C@H]2CCC[C@@]2(COCc2ccccn2)C1 | -5.57
33 | COc1ccccc1CN(C)C(=O)c1cc(CN2CCC(O)CC2)on1 | -1.57
34 | COCC(O)CNC(=O)c1coc(COc2ccc3sc(C)nc3c2)n1 (configuration not stated) | 44.1
35 | CCc1n[nH]c(C2CN(Cc3nccn3CC)CCO2)n1 (configuration not stated) | 7.94
36 | COc1ccc(-n2ccc(C(=O)N3CCN(C)CC3C)n2)cc1 (configuration not stated) | 3.45
37 | c1ccc(-c2noc(CNC3CCc4ncnn4C3)n2)nc1 (configuration not stated) | 6.37
38 | Cc1cc(=O)n2ncnc2n1CC(O)c1cc(F)ccc1F (configuration not stated) | 6.3
39 | CSc1ccc(C(CNC(=O)C2CC2)N2CCc3sccc3C2)cc1 (configuration not stated) | 9.34
40 | CS(=O)(=O)NC[C@H]1OC[C@@H]2CCN(Cc3ccc(F)cc3)C[C@@H]21 | 13.4
41 | COc1ccc(CNC(=O)CNc2cc3c(cc2Cl)OCCCO3)cc1 | 11.5
42 | CCOCCOc1ccccc1C(=O)N1CCCC(c2ncc[nH]2)C1 (configuration not stated) | 6.64
43 | CC(O)CN1CCN(C(=O)c2cc3ccccc3c(=O)[nH]2)CC1 (configuration not stated) | -6.84
44 | CCN1CCC(NC(=O)CN2CCCC2Cn2nc(C)cc2C)CC1 (configuration not stated) | 3.04
45 | CCc1ccc(OCC(O)CN2CCN(S(C)(=O)=O)CC2)cc1 (configuration not stated) | 16
46 | O=C1CCCN1CC1CN(C(=O)CC2CCCC2)Cc2nccn2C1 (configuration not stated) | -6.04
47 | Cc1nc(C2CCN(C(=O)c3cccnc3)CC2)c2sccn12 | -15.3

target: T2, Tyrosyl-tRNA synthetase, putative (Trypanosoma cruzi (strain CL Brener)) (UniProt Q4DSP6); assay: Trypanosoma cruzi tyrosyl tRNA synthetase (TcYRS) _High Tyrosine SOP; format: functional; parameters: scale not given: in the data most compounds retested in dose-response had high values; details: 30 µM
T2 sequence (whole entry): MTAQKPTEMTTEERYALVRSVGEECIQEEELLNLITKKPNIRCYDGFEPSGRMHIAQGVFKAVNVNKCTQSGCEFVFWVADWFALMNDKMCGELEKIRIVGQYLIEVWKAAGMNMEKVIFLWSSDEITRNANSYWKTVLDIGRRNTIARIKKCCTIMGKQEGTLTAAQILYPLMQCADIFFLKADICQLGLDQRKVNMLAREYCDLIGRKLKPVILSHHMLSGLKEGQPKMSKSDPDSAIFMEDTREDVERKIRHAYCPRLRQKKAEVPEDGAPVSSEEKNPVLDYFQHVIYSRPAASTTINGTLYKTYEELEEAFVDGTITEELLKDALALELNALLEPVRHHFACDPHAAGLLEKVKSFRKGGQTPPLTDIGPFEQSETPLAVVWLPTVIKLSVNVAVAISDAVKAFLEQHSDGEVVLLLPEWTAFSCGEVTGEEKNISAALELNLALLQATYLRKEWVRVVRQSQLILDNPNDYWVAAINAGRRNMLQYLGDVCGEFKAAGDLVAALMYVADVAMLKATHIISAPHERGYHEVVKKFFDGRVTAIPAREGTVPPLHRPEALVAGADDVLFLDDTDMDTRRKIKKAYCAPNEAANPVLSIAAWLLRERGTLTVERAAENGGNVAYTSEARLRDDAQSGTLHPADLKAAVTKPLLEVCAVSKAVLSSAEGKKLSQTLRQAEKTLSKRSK

Row | SMILES | Percent Effect [%]
48 | CCCNCC1(O)CCCN(Cc2cccc(C)c2)C1=O (configuration not stated) | 3.23
49 | COCCC1(CO)CCCN(Cc2ccc(F)c(C)c2)C1 (configuration not stated) | 3.23
50 | Cn1cc(C(=O)N[C@@H]2CN(Cc3cccs3)[C@@H]3CCCO[C@@H]32)cn1 | 1.04
51 | Cn1ccnc1-c1cccc(NC(=O)NCCCO)c1 | 5.26
52 | CC(C)(C)NC(=O)CNC(=O)CCc1ccccc1Br | 6.32
53 | c1ccc(CN2CCCC(c3nccnc3-n3ccnc3)C2)cc1 (configuration not stated) | 5.32
54 | COc1ccc2nnc(CCCC(=O)NCCC3=CCCCC3)n2n1 | 7.41
55 | Cc1cnn(CC2CN(Cc3nc(N)c4ccccc4n3)CCO2)c1 (configuration not stated) | 4.76
56 | O=C(c1ccccn1)N1CCc2nc(-c3cnccn3)nc(O)c2C1 | 4.3
57 | NCC(c1ccccc1)N1CCc2sccc2C1 (configuration not stated) | 8.51
58 | Cc1cc(C(=O)N2Cc3ccccc3OC3(CCOCC3)C2)nc(N)n1 | 2.15
59 | CC1=Nc2c(c(=O)[nH]n2C(C)C)C(c2ccccc2)S1 (configuration not stated) | 22.2
60 | FC(F)(F)c1cc(N2CCc3ncnc(NC4CC4)c3CC2)ncn1 | 5.21
61 | O=C(Nc1ccc(F)cc1F)Nc1c[nH]c(=O)[nH]c1=O | -1.06
62 | Cn1c(Cn2cccn2)nnc1C1CCN(Cc2cccnc2N)CC1 | -1.05
63 | Cc1ccc(C2CSCCN2C(=O)C2=CCCC2)o1 (configuration not stated) | 1.07
64 | COC(=O)c1cccc(C(=O)N2CCN(c3cccc(C)c3C)CC2)n1 | 2.12
65 | NS(=O)(=O)N1CCc2ccc(NC(=O)Cc3ccc(F)cc3)cc21 | -3.23
66 | COc1ccccc1C1CNC(=O)c2nc(-c3cnn(C)c3)[nH]c2C1 (configuration not stated) | 5.82
67 | O=C1NCCN1C1CCN(Cc2nc(-c3ccoc3)no2)CC1 | 0.971

Row | SMILES | Percent Effect [%]
68 | Cc1ccc(N2CC3(COCCN(Cc4nccs4)C3)OCC2=O)s1 (configuration not stated) | 3.17
69 | CCOCCCn1c(NC(=O)c2cnn(C)c2)nc2ccccc21 | 6.8
70 | CCn1nnc2cc(C(=O)N3CCCC3Cn3cc(C)cn3)ccc21 (configuration not stated) | 0.493
71 | CN(C)CC1CSCCCN1C(=O)c1ccc(C(C)(C)C)cc1 (configuration not stated) | 6.35
72 | CS(=O)(=O)CC(=O)N1C[C@H]2CCC[C@@]2(COCc2ccccn2)C1 | 0
73 | COc1ccccc1CN(C)C(=O)c1cc(CN2CCC(O)CC2)on1 | 6.45
74 | COCC(O)CNC(=O)c1coc(COc2ccc3sc(C)nc3c2)n1 (configuration not stated) | 5.38
75 | CCc1n[nH]c(C2CN(Cc3nccn3CC)CCO2)n1 (configuration not stated) | 12.4
76 | COc1ccc(-n2ccc(C(=O)N3CCN(C)CC3C)n2)cc1 (configuration not stated) | 8.74
77 | c1ccc(-c2noc(CNC3CCc4ncnn4C3)n2)nc1 (configuration not stated) | 2.97
78 | Cc1cc(=O)n2ncnc2n1CC(O)c1cc(F)ccc1F (configuration not stated) | 5.32
79 | CSc1ccc(C(CNC(=O)C2CC2)N2CCc3sccc3C2)cc1 (configuration not stated) | 8.51
80 | CS(=O)(=O)NC[C@H]1OC[C@@H]2CCN(Cc3ccc(F)cc3)C[C@@H]21 | 3.12
81 | COc1ccc(CNC(=O)CNc2cc3c(cc2Cl)OCCCO3)cc1 | 1.07
82 | CCOCCOc1ccccc1C(=O)N1CCCC(c2ncc[nH]2)C1 (configuration not stated) | 8.6
83 | CC(O)CN1CCN(C(=O)c2cc3ccccc3c(=O)[nH]2)CC1 (configuration not stated) | 0
84 | CCN1CCC(NC(=O)CN2CCCC2Cn2nc(C)cc2C)CC1 (configuration not stated) | 4.43
85 | CCc1ccc(OCC(O)CN2CCN(S(C)(=O)=O)CC2)cc1 (configuration not stated) | 0.952
86 | O=C1CCCN1CC1CN(C(=O)CC2CCCC2)Cc2nccn2C1 (configuration not stated) | 4.23
87 | Cc1nc(C2CCN(C(=O)c3cccnc3)CC2)c2sccn12 | 2.15
